Bioassay records deposited in PubChem BioAssay by National Center for Advancing Translational Sciences (NCATS).
This is a sample that favours compounds with a hit; in the whole collection about 19% have one here.
TDP1 cell CPT: growth inhibition of DT40 Tdp1-/-;hTDP1 cells with camptothecin (screen for TDP1 inhibitors) | Potency, µM (series often up to 46.2 µM), without a hit: top-dose activity change, negative = growth inhibition, hits mostly inhibitors | AID 686979 | chicken DT40 Tdp1-/-;hTDP1 cells + 20 nM CPT, ATP luminescence, 48 h | hit rate 12% among 420,000; note: potency is the fitted concentration of half-maximal effect; nearly all actives have a fitted effect of over 55% in size
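Cell growth measured by CellTiter-Glo luminescence after a minimum 48 h, 37 C compound exposure with 20 nM CPT in Tdp1-knockout DT40 cells stably expressing hTDP1, seeded 400/well; qHTS titration format.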
TDP1 cell noCPT: qHTS for Inhibitors of human tyrosyl-DNA phosphodiesterase 1 (TDP1): qHTS in cells in absence of CPT. DT40 Tdp1-/- hTDP1 cells, no CPT, ATP luminescence, 48 h. Potency, µM (titrated, usually from 46.2 µM), inactives show at the top dose activity change, negative = growth inhibition, usual class: inhibitors. hit rate 15% among 420,000; note: potency is the fitted concentration of half-maximal effect; nearly all actives have a fitted effect of over 55% in size
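Luminescent ATP content (CellTiter-Glo) served as the growth readout. Knockout chicken DT40 cells expressing human TDP1 were exposed to compounds without camptothecin for a minimum 48 hr at 37 °C.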
HT1080NT lethal: kills 2HG-producing HT-1080-NT fibrosarcoma cells; Potency, µM (titrated, usually from 46.1 µM), for the others: top-dose activity, negative = less viability, actives largely listed as cytotoxic; AID 686970; hit rate 1.6% among 360,000; HT-1080-NT fibrosarcoma viability, CellTiter-Glo ATP luminescence, 48 h;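 note: NT is the 2HG producing partner of a matched IDH1 knockdown line; potency is the fitted concentration of half-maximal effect; 0% = DMSO-treated cells and -100% = media-only wells without cells; nearly all actives have a fitted effect of over 55% in size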
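Compounds were tested in concentration-response format on HT-1080-NT cells for 48 hours at 37 degrees C. Cell viability came from CellTiter-Glo luminescence; curves were classified by r2, response magnitude and activity.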
IL-1B inflam inh: inflammasome signaling inhibition, IL-1 beta readout; hit rate 4.7% among 360,000; activity change, % at 57.5 µM; THP-1 LPS/ATP IL-1B secretion, AlphaLISA, 16 h; active compounds read low; in the data active = activity change below about -50%; inconclusive = mostly about -30% to -49%
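THP-1 cells pretreated 1 hr with compounds (up to 57.5 uM final), then stimulated with LPS (250 ng/mL final) plus ATP (1.25 mM final); secreted IL-1B measured by AlphaLISA after 16 hr, decreased signal indicating inhibition.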
HT1080 IDH1KD tx: HT-1080 IDH1 knockdown cell toxicity (counter line). HT-1080 IDH1 knockdown viability, ATP luminescence, 48 h. Potency, µM (titrated, usually from 46.1 µM), for inactives: at the top dose activity, negative = toxicity, actives largely listed as cytotoxic. hit rate 2% among 360,000;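 note: potency is the fitted concentration of half-maximal effect; 0% = DMSO wells and -100% = cell-free medium wells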
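Viability of IDH1-knockdown HT-1080 fibrosarcoma cells was assessed by CellTiter-Glo after 48 h at 37 °C with titrated compound; concentration-effect curves were classified by fit quality and response size.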
* = called active by the depositor; ? = inconclusive; . = not tested or not shown; [ ] = dose if it differs, or a comment. Unless noted, calls come from the whole dose curve; as a rule, active = well fitted curve in the direction sought with a large enough effect; inconclusive = small, poorly fitted or top-dose-only effect, or another doubt; inactive = no such curve, though single readings can be large; an effect the other way counts as inactive or inconclusive. Unless noted, % is set by controls: 0 for no effect and ±100 for the full control effect.

SMILES	TDP1 cell CPT	TDP1 cell noCPT	HT1080NT lethal	IL-1B inflam inh	HT1080 IDH1KD tx
O=C1CCc2cc(NS(=O)(=O)c3ccc([N+](=O)[O-])cc3)cc3c2N1CCC3	-9%	-16%	3%	19	1%
Cc1cc(C)nc(-n2nc(C)cc2NC(=O)CN2CCCC(C)C2)n1 (configuration not stated)	?	?	1.3µM*	-15	2µM*
CCc1nn(CC(=O)NCCCN2CCOCC2)c(=O)c2cc3cc(F)ccc3n12	3%	22%	10%	2	19%
O=c1c2cc([N+](=O)[O-])ccc2nc(CN2CCN(c3ccccn3)CC2)n1-c1ccccc1F	?	15µM*	11%	32	5%
CC(=O)Nc1ccc(/C=C/c2ccnc3ccccc23)cc1	16µM*	11µM*	.	.	.
COc1ccc(-n2nc(C(=O)NCC(=O)N3CCN(c4ccccn4)CC3)c3ccccc3c2=O)cc1Cl	12µM*	12µM*	13%	7	-2%
C[C@@H]1CN([C@H](C)CO)C(=O)c2cc(C#C[C@@H](C)O)cnc2O[C@H]1CN(C)C(=O)c1ccc(F)cc1	-2%	7%	0%	24	-7%
COC(=O)CC1C(=O)NCCN1C(=O)OC(C)(C)C (configuration not stated)	5%	11%	18%	9	13%
CC1=C(C(=O)Nc2cccc(C(F)(F)F)c2)C2(CCCCC2)OC1=O	?	16µM*	.	.	.
CC1CCN(Cc2c(C(=O)N/N=C/c3ccccc3O)nnn2-c2nonc2N)CC1	8.2µM*	7.3µM*	?	91	5.2µM*
Cc1nn(CC(=O)N2CCCC2)c(=O)c2cc3cc(F)ccc3n12	3%	12%	5%	-12	8%
Clc1ccc(N=c2ssnc2Cl)nc1	3.3µM*	2.6µM*	6%	-14	14%
CCN(C(=O)CSc1nnc(Cn2nnc3ccccc32)o1)c1nc(C)cs1	?	?	-1%	22	-4%
CCOC(=O)N1CCN(C(=O)C2CCN(S(=O)(=O)N3CCC4(CC3)OCCO4)CC2)CC1	-2%	19%	22%	24	7%
CCC(C)NCCOc1ccc(Br)cc1 (configuration not stated)	-14%	-30%	0%	12	1%
COc1ccccc1N(C)S(=O)(=O)c1ccc(C(=O)Nc2cccc(S(=O)(=O)N3CCOCC3)c2)cc1	?	10µM*	-14%	-9	?
COc1ccc(-n2cnnc2SCC(=O)NC2CCCCC2)cc1	-2%	1%	-7%	-9	-10%
OCc1ccccc1-c1nc(NCC2CC2)nc2ccsc12	?	?	5%	4	1%
COc1ccc(N2CCN(C(CNC(=O)c3ccc(C)cc3)c3ccc4c(c3)OCO4)CC2)cc1 (configuration not stated)	8.2µM*	5.8µM*	.	.	.
CN1CCN(C2=Cc3ccccc3Sc3cc(F)ccc32)CC1	?	22µM*	16µM*	?	?
O=C(Cc1ccccc1)Nc1cccc(-c2nnc(-c3ccco3)o2)c1	?	15µM*	-2%	-23	-3%
COc1cc(/C=N\n2nnnc2N)ccc1OCc1ccc(F)cc1	-8%	-20%	-22%	-21	-25%
CCC1Oc2ccccc2N(CC(=O)NC2CCCC2)C1=O (configuration not stated)	-4%	-3%	-7%	-12	-5%
Cc1cccc(NC(=O)N2CCN(C(=O)c3nsc4ccccc34)CC2)c1C	-3%	?	.	.	.
C(=N\Nc1nccc(-c2cccnc2)n1)/c1ccccc1	0.033µM*	?	1%	-54*	-15%
SMILES	TDP1 cell CPT	TDP1 cell noCPT	HT1080NT lethal	IL-1B inflam inh	HT1080 IDH1KD tx
CC(C)Cc1ccc(CN2CCCC(NC(=O)c3cnc4ccccn4c3=O)C2)cc1 (configuration not stated)	23µM*	23µM*	-11%	20	-7%
CC(C)=CCOc1ccc([C@@H]2COc3c(ccc4c3C=CC(C)(C)O4)C2)c(O)c1	16µM*	21µM*	?	-20	?
COc1ccc(CN2CCC(C(=O)Nc3ccc(Oc4cccnc4)cc3)CC2)c(C)c1C	?	2.9µM*	-5%	16	0%
COC(=O)C1CCCCN1Cc1nc(N(C)C)c2ccccc2n1 (configuration not stated)	5%[9.04 µM]	-14%	.	.	.
COCCNC(=O)c1cccc(OC2CCN(Cc3cccc(SC)c3)CC2)c1	?	16µM*	-9%	?	0%
N#C[C@@H]1N(Cc2ccccc2)C(=O)[C@H]2CC3C=CC21O3 (some centres not stated)	?	?	1%	-14	1%
O=C(/C=C/c1ccc(F)cc1)c1ccccc1Br	?	16µM*	-18%	?	?
O=c1cc(O)n(-c2ccccc2)c(=S)[nH]1	21µM*	?	4%	11	11%
CCC1CCCCN1C(=O)COc1ccc(S(=O)(=O)N2CCOCC2)cc1Cl (configuration not stated)	-23%	-12%	1%	5	4%
CCn1c(CN2CCCCC2)nc2cc(NC(=O)c3ccc([N+](=O)[O-])cc3)ccc21	9.2µM*	9.2µM*	.	.	.
CCc1ccc(OC(=O)Nc2ccccc2)cc1	1%	-2%	28%	-14	9%
Cn1c2ccccc2c(=O)c2ccc(C#Cc3ccc(N)cc3)cc21	?	16µM*	?	-28	?
CN(C)c1cccc(C(=O)NCC2Cc3cccc(-c4cncnc4)c3O2)c1 (configuration not stated)	-8%[9.04 µM]	-26%	.	.	.
COc1ccc(/C=C(\NC(=O)c2ccc(C)cc2)C(=O)NCCCn2ccnc2)cc1OC	-5%	-18%	-2%	-11	-4%
N#CCC(=O)Nc1ccc(C(=O)OCC(=O)NNC(=O)c2cccs2)cc1	12%	-1%	8%	-3	13%
Cc1ccnc(SCC(=O)Nc2sc3c(c2C#N)CCCC3)n1	3.3µM*	2.9µM*	-13%	?	-19%
